What all share (test): NCI-60 one-dose screen, 48 h (100 = growth as untreated, 0 = no growth, -100 = all killed)
Common to all, as to details: 10 µM unless noted

For assay [1], the system named is NCI-H23 lung.
The subject of assay [2] is NCI-H226 lung.
For assay [3], the system named is NCI-H322M lung.
The test system of assay [4] is HOP-62 NSCLC.
For assay [5], the system named is NCI-H460 lung.
Assay [6] has as its system HOP-92 NSCLC.
The subject of assay [7] is NCI-H522 lung.
The subject of assay [8] is A549/ATCC NSCLC.
Assay [9] relates to 786-0 renal.
Assay [10] has as its system COLO 205 colon.

Compounds without any hit were thinned out: in the full panel of roughly 83,000, 20% have a hit.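 Testing used 96-well plates and a 48-hour single-concentration exposure. Example: -40 means 40% of the starting cells died.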 A number with no mark means an inactive call. Calls of active or inactive are those of the source. Rule for the calls: active = growth percent below 10; inactive = the rest.

As for `CCC(C)N(CCNc1cc(OC)cc2cccnc12)CC(C)C` (stereo not given), the growth in [1] was 86.5%; in [2] it was 92.7%; in assay [3] it was 95.2%; in [4], 107%; in assay [5], 98%; in [6] it was 105%. Also, the growth was 82.8% in [7], 102% in [8], 117% in [9] and 96.6% in [10].
Take `O=S(=O)(Nc1ccc(F)cc1F)c1ccc(-c2cnc(C3CC3)o2)cc1`: the growth is 38% in assay [1]; 64.3% in assay [2]; 47.4% in [3]; 39.7% in assay [4]; 16.3% in assay [5]; 44.4% in [6]. Further, the growth in [7] was 13.4%; in assay [8], 41.5%; in assay [9], 44%; in assay [10], 16.2%.
In the case of `CC(=O)O[C@@H]1C[C@]2(C(C)C)O[C@@]1(C)[C@@H]1CCC(C)=C1[C@@H]2OC(=O)/C=C/c1ccccc1`, the growth is 95.3% in assay [1]; 66.2% in [2]; 93.4% in assay [3]; 90.6% in [4]; 94.2% in assay [5]; 72.8% in [6]. Besides, the growth in [7] is 73.3%; in assay [8], 82.3%; in assay [9] it was 87.6%; in [10], 94.1%.
Consider `c1ccc([P+](c2ccccc2)(c2ccccc2)c2ccc3c4ccc([P+](c5ccccc5)(c5ccccc5)c5ccccc5)c5cccc(c6cccc2c63)c54)cc1`, for which the growth is 8.37% (active) in assay [1]; 15.7% in assay [2]; 17.8% in [3]; 14.1% in [4]; 4.26% (active) in assay [5]; 9.54% (active) in assay [6]. In addition, the growth in assay [7] was 6.86% (active); in assay [8], 11%; in assay [9], 40.7%; in assay [10], 1.4% (active).
For `COc1ccc(C(=O)C/C(=C\c2ccc(Cl)cc2)C(=O)NCc2ccccc2)cc1`, the growth in assay [1] is 90.6%; in assay [2] it was 73.4%; in assay [3] it was 84.5%; in assay [4], 82.6%; in assay [5] it was 74.4%; in [6], 86.2%. Also, the growth in assay [7] is 60.7%; in assay [8], 84.7%; in assay [9], 99.2%; in [10], 108%.
Take `Cn1ccc(=O)c(C(=O)Nc2nsc3ccc([N+](=O)[O-])cc23)c1`: the growth was 91.3% in assay [1]; 76.7% in [2]; 45.2% in assay [3]; 96.4% in [4]; 48.2% in assay [5]; 41.2% in assay [6]. Also, the growth is 53.3% in [7], 74.9% in assay [8], 56.2% in [9] and 76.9% in assay [10].
`O=C(NCCCl)Nc1ncccc1OCc1ccccc1`: the growth in assay [1] is 99.6%; in [2] it was 104%; in [3] it was 92.4%; in [4] it was 100%; in assay [5], 101%; in assay [6], 103%. The growth was 85.3% in assay [7], 103% in assay [8], 100% in assay [9] and 106% in assay [10].
Take `CC1CCN(S(=O)(=O)c2ccc(S(=O)(=O)N3CCCC(c4nc5c(nnn5Cc5cccc(Cl)c5)c(=O)[nH]4)C3)cc2)CC1` (stereo not given): the growth in [1] is 65.4%; in assay [2], 75.2%; in assay [3], 61.3%; in assay [4], 57.2%; in assay [5], 23.9%; in [6], 56%. For the same compound, the growth is 33.7% in [7], 64.8% in assay [8], 64.4% in assay [9] and 91.3% in assay [10].
As to `CCOC(=O)c1c(C(=O)c2cn(C)c3ccc(Br)cc23)c(-c2cn(C)c3ccc(Br)cc23)n(NC(=O)OC(C)(C)C)c1C`, the growth was 86.5% [100 µM] in [1]; 89.7% [100 µM] in [2]; 89.5% [100 µM] in [3]; 56.1% [100 µM] in [4]; 80.5% [100 µM] in [5]; 4.73% [100 µM] (active) in assay [6]. Also, the growth is 89.6% [100 µM] in assay [7], 74% [100 µM] in [8], 32% [100 µM] in [9] and 98.5% [100 µM] in assay [10].
Regarding `COc1ccc2c(c1)c(-c1nc(-c3c[nH]c4ccncc34)cs1)cn2C`, the growth in [1] was 46.3%; in assay [2] it was 48.7%; in assay [3], -31% (active); in assay [4], -82.7% (active); in [5], -78.2% (active); in assay [6], 35.8%. Moreover, the growth was -71.3% (active) in assay [7], -85.9% (active) in assay [8], -91.6% (active) in assay [9] and -81.7% (active) in assay [10].
For `O=C(CN1CCOCC1)Nc1nc(-c2cc3ccccc3oc2=O)cs1`, the growth is 111% in assay [1]; 88.2% in assay [2]; 100% in assay [3]; 96.9% in assay [4]; 103% in assay [5]; 90.7% in [6]. For the same compound, the growth in [7] was 98.7%; in assay [8], 105%; in [9] it was 103%; in [10], 120%.
`Nc1c(C(=O)Nc2ccccc2F)sc2nc3c(cc12)CCCC3`: the growth is 51.2% in assay [1]; 63.5% in assay [2]; 63.1% in [3]; 23.7% in assay [4]; 12% in assay [5]; 11.9% in assay [6]. Further, the growth in [7] is 23%; in [8] it was 39.5%; in assay [9] it was 33.2%; in [10], 13%.
As for `Nc1[nH]n2cc(-c3ccccc3)nc2c1N=Nc1ccc(S(N)(=O)=O)cc1`, the growth in assay [1] was 45.7%; in [2], 52.7%; in [3] it was 36.6%; in assay [4], 42.5%; in assay [5], 20.1%; in assay [6] it was 25.7%. The growth in [7] is 30.5%; in [8] it was 32.8%; in assay [9] it was 28.4%; in [10], 45.1%.

Source of the values: PubChem BioAssay (NCI).
